Assay outcomes deposited in PubChem by National Center for Advancing Translational Sciences (NCATS).
In the library only some 0.45% were active in any assay of this set; here they are far more common.
RGS12 GoLoco inh: inhibitors of human Gai1-RGS12 GoLoco interaction (red fluorophore); P63096; Gai1:RGS12 GoLoco peptide FP, rhodamine, 10 min; AID 880; Potency, µM (series often up to 61.6 µM), for inactives: at the highest dose activity, negative = inhibition, actives largely listed as inhibitors; actives 0.44% (n = 230,000); active means well fitted inhibition curve with a large enough effect, not every such curve was filed as active; inactive means no such curve, though single readings can be large or run the other way; further: potency means the concentration at half of the fitted maximal effect; on the % scale 0 is the no-effect control and ±100 the full control effect; nearly all actives have a fitted effect of over 30% in size
CBFb RUNX1 block: CBF-beta/RUNX1 interaction disruption | Q01196+Q13951 | AlphaScreen CBFb-His/RUNX1-biotin binding, biochemical | Potency, µM (highest dose often 59.8 µM), for inactives: at the top dose activity, negative = inhibition, most hits filed as inhibitors | 230,000 tested, under 10 active | AID 1477; further: % of control where 0% means no effect
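Proteins preincubated together for 20 min at RT before compound addition; 15 min later, nickel and streptavidin beads were added and left 90 min prior to AlphaScreen measurement.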
a7 integrin act: activates integrin-mediated alleviation for muscular dystrophy. alpha7betagal myoblasts, beta-gal FDG fluorescence, 48 h. Potency, µM (series often up to 38.3 µM), for inactives: at the top dose activation, hits mostly activators. actives 0.064% (n = 350,000);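 further: potency means the concentration at half of the fitted maximal effect; 100% = response of the positive control SU9516; nearly all actives have a fitted effect of over 60% in size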
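Alpha7betagal+/- myoblasts (passage 13) were plated 16-24 hr, then exposed to compounds (1:260 dilution of DMSO stock) for 48 hours at 37C. After MPER lysis, β-galactosidase reporter activity was read as FDG fluorescence (ex 480/em 540) after 30 minutes.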
TRb SRC2 PPI: TRbeta-SRC2 interaction inhibition; TRbeta-SRC2 peptide binding, fluorescence polarization; receptor liganded with 1 µM T3; Potency, µM (series often up to 106 µM), inactives show top-dose activity change, negative = inhibition, actives largely listed as inhibitors; actives 0.065% (n = 280,000); AID 1469;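 further: potency means the concentration at half of the fitted maximal effect; plate controls were bound peptide for no effect and peptide without receptor for full effect; nearly all actives have a fitted effect of over 50% in size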
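Human TRb ligand-binding domain (0.6 uM) is mixed with 20 nM Texas Red SRC2 peptide and 1 uM T3; after compound addition and 5 hr at ambient temperature, polarization is measured and normalized to unbound and bound controls.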
ERG Ets-DNA blk: ERG Ets/DNA interaction inhibition | fluorescence polarization, His-ERG Ets domain / labelled DNA | P11308 | Potency, µM (top dose mostly 76.9 µM), without a hit: at the top dose FP activity, negative = inhibition, hits mostly inhibitors | actives 0.028% (n = 370,000); active means well fitted inhibition curve with a large enough effect in the polarisation, with a control signal flat; inconclusive means small, poorly fitted or top-dose-only effect, or effect the other way, or a change in a side signal; inactive means no such curve, though single readings can be large or run the other way; the % refers to the polarisation;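 further: polarization taken with two DNA probes labelled with fluorescein and Texas red; potency means the concentration at half of the fitted maximal effect; % of control where 0% means no effect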
Target sequence (P11308 whole entry, looked up, the tested form may be a part): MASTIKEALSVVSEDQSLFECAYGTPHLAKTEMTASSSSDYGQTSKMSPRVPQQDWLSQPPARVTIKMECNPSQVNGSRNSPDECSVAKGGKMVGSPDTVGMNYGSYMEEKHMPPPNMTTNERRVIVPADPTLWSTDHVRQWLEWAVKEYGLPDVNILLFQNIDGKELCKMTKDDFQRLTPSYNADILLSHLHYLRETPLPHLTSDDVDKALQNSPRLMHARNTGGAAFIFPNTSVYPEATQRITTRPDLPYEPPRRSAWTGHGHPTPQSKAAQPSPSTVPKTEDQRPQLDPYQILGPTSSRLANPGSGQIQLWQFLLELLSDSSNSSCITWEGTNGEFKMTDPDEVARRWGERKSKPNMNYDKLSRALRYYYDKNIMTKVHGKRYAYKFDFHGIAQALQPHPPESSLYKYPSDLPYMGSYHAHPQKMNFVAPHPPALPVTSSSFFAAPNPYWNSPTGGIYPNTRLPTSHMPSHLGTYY
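His-tagged ERG Ets domain (1 uM in the protein solution; 300mM KCl, 50mM Tris-HCl, 1mM EDTA, 1mM DTT, pH 7.5) received compound, then a probe mix of 5 nM fluorescein-DNA and 100nM Texas-615-DNA. Fluorescence polarization was read for both dyes.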
TR SRC2 fluor cs: counter-screen for TRb-SRC2 inhibitors: fluorescence interference. TRb/SRC2 Texas Red total fluorescence interference. Potency, µM (series often up to 106 µM), for the others: top-dose fluorescence change, negative = quenching. actives 0.29% (n = 280,000). AID 1479; active means well fitted curve in either direction with a large enough effect; inconclusive means small, poorly fitted or top-dose-only effect; further: potency means the concentration at half of the fitted maximal effect; on the % scale 0 is the no-effect control and ±100 the full control effect
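Human TRβ ligand-binding domain (0.6 uM) and Texas Red SRC2 peptide (20 nM) in Tris buffer with 1 uM T3 and 5% DMSO were incubated with pinned compound for 5 hr at ambient temperature. Total fluorescence was computed as S + 2P (555/632 nm).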
The depositor's hits bear a star; i = inactive; ? = inconclusive; . = not tested or not shown; [ ] = another dose, or the depositor's remark. Unless noted, the call rests on the fitted dose curve; in most records, active means well fitted curve in the direction sought with a large enough effect; inconclusive means small, poorly fitted or top-dose-only effect, or another doubt; inactive means no such curve, though single readings can be large; an effect the other way counts as inactive or inconclusive.

SMILES	RGS12 GoLoco inh	CBFb RUNX1 block	a7 integrin act	TRb SRC2 PPI	ERG Ets-DNA blk	TR SRC2 fluor cs
CCN1/C(=C\C(=S)Nc2ccccc2)Sc2ccccc21	35%	?	-34%	3%	6%	0%
O=C(Nc1ccccc1F)c1ccc(CSc2ncccn2)cc1	5%	5%	-10%	6%	-4%	-3%
COc1cccc(CC(=O)N2CCc3nc(-c4ccc(OC)cc4C)c4c(c3C2)CO[C@@H](c2ccccc2)C4)c1	3%[14.2 µM]	2%[13.1 µM]	.	3%[11.2 µM]	.	-3%[11.2 µM]
COc1ccc(C(=O)OCC[N+]2(C)CCCCC2)cc1	13µM*	0%	6%	2%	0%	-1%
Cc1cccc(CNc2nc(-c3cccc(NS(C)(=O)=O)c3)nc3ccccc23)c1	-5%	.	.	11%	.	1%
C[N+]1(CC2COC3(CCCCC3)O2)CCCCC1 (configuration not stated)	8.9µM*	-3%	37%	-3%	-2%	-4%
Nc1nnc(-c2cccc(F)c2)s1	6%	6%	?	-3%	5%	-4%
Cc1snc(SCC(=O)c2ccc([N+](=O)[O-])cc2)c1C#N	14µM*	-18%	19%	-7%	11%	-6%
COc1ccc(C2=Nn3c(nnc3-c3ccccc3OC)SC2)c(OC)c1	.	4%	.	3%	.	-1%
CC1(C)C(=O)NC(=O)N1CO	.	.	.	13%[201 µM]	.	2%[201 µM]
CC(C)O.CC(C)O.CC(C)O.CC(C)O.[Ti]	.	.	.	-2%[201 µM]	.	-2%[201 µM]
CCc1cc(-c2oncc2-c2ccc(OC)cc2)c(O)cc1OC	.	18%	.	-6%	.	-3%
CCCCCCCCOc1ccc(C2OC34CCCCC3C(C#N)(C#N)C2(C#N)C(=N)O4)cc1 (configuration not stated)	28µM*	9%	-6%	-19%	?	5%
COCCCNC(=O)c1nn(C)c2c1CS(=O)(=O)c1ccccc1-2	.	.	.	-17%	4%	100µM*[quencher]
CCOc1ccc(CNS(=O)(=O)c2ccc(-c3coc(C)n3)cc2)cc1	.	.	.	-11%	4%	0.0071µM*[quencher]
COC(=O)c1ccc2c(c1)C(C)(C)C(/C=C/c1ccccc1O)=[N+]2C	i	.	-63%	20µM*	?	20µM*[fluorescent]
CCOC(=O)NCCOc1ccc(Oc2ccccc2)cc1	.	?	.	-3%	.	-1%
COc1ccc(NC=O)c(C(=O)CCNC(C)=O)c1	.	4%	.	-2%	.	-2%
O=C1CCNc2c(Cl)cc(Cl)cc21	8%	16%	-18%	1%	32%	-5%
CCCCc1nc2c(c3c1C[C@H](C)OC3)CN(C(=O)N[C@@H](C)c1ccccc1)CC2	12%[14.2 µM]	-10%[13.1 µM]	.	0%[11.2 µM]	.	-16%[11.2 µM]
CCN1/C(=C/C(C)=C/c2sc3ccccc3[n+]2CC)Sc2ccccc21	-134%	.	?	?	.	20µM*[fluorescent]
COc1ccc(-c2noc(CSc3nnc(Cc4ccccc4)n3-c3ccccc3)n2)cc1OC	.	.	.	-23%[53 µM]	8%	0.28µM*[quencher]
CCOC(=O)NN1C(=O)c2ccccc2NC1c1cccs1 (configuration not stated)	.	.	-17%	.	35µM*	.
CCN(CC)Cc1c(O)c(Cl)cc2c(C)cc(=O)oc12	16µM*	?	10%	6%	?	-1%
CCCN1C(=O)C2(c3ccccc31)c1c(oc3ccccc3c1=O)C(=O)N2CCO (configuration not stated)	.	.	.	-12%[53 µM]	9%	32µM*[quencher]
SMILES	RGS12 GoLoco inh	CBFb RUNX1 block	a7 integrin act	TRb SRC2 PPI	ERG Ets-DNA blk	TR SRC2 fluor cs
CCC(CC)C(=O)Nc1c(C(=O)N2CCN(c3ccccc3)CC2)oc2ccccc12	.	.	13µM*	-5%	-1%	-2%
Cc1cccc(N2CC(C)Cn3c2nc2c3c(=O)n(CC(=O)O)c(=O)n2C)c1 (configuration not stated)	.	.	.	0%	3%	10µM*[quencher]
COC(=O)[C@H]1O[C@@H](c2cc(OC)c(C)c(OC)c2O)[C@H](C)[C@@H](O)[C@H]1C	-5%	-11%	.	-1%	.	-1%
Cc1cc2cc(CNC(=S)Nc3ccc(OC(F)(F)F)cc3)ccc2n1C	7%	-2%	15%	-2%	20µM*	-5%
Cc1cc(C(=O)NCc2cccs2)ccc1[N+](=O)[O-]	11%	-2%	2%	-4%	.	1%
NC(=O)COC(=O)c1cc([N+](=O)[O-])ccc1NCCO	-6%	7%	3%	7%	7%	-5%
COC(=O)N1C(c2ccccc2)=Cc2ccccc2C1CC(C)=O (configuration not stated)	4%[14.2 µM]	-1%[13.1 µM]	.	4%[11.2 µM]	.	-3%[11.2 µM]
c1ccc2cc3c(ccc4ccccc43)cc2c1	.	.	.	0%[201 µM]	.	-4%[201 µM]
COc1cc(/C=C/C(=O)O)cc(OC)c1	.	.	18%	.	2%	.
CCN1C(=O)[C@@H]2[C@H]3C(=CC[C@@H]2C1=O)C1(OCCCO1)[C@H]1O[C@@H]1[C@H]3O	.	-9%[13.1 µM]	.	0%[11.2 µM]	.	0%[11.2 µM]
CCCCC(CC)C1OCC(C[N+]2(C)CCOCC2)O1 (configuration not stated)	10µM*	-1%	-3%	2%	-5%	?
COC(=O)c1cc(NC(=O)[C@H](CCS(C)(=O)=O)N2Cc3ccccc3C2=O)cc(C(=O)OC)c1	.	.	.	-1%	-2%	?
CC(O)C#C[Si](C)(C)c1ccccc1 (configuration not stated)	3%	-8%	.	3%	.	-1%
